LASV entry inh – inhibitors of Lassa virus binding or cell entry | Lassa virus pseudotype entry inhibition, cell reporter | Potency, µM (top dose mostly 37.9 µM), inactives show at the top dose activity change, negative = inhibition, usual class: inhibitors | hit rate 1.2% among 300,000 | AID 540256; calls by dose curve; tested in HEK293 cells; note: potency is the fitted concentration of half-maximal effect; nearly all actives have a fitted effect of over 50% in size
MARV entry inh – inhibitors of Marburg virus binding or cell entry. Marburg virus pseudotyped entry inhibition, cell reporter. Potency, µM (series often up to 37.8 µM), inactives show at the highest dose activity change, negative = inhibition, usual class: inhibitors. hit rate 1.8% among 300,000. AID 540276; calls by dose curve; tested in HEK293 cells; note: potency is the fitted concentration of half-maximal effect
FMDV inh – blocks foot and mouth disease virus; hit rate 1.2% among 410,000; AID 1159524; Potency, µM (highest dose often 57.9 µM), for inactives: at the top dose activity change, negative = inhibition, hits mostly inhibitors; FMDV antiviral cell-based qHTS; calls by dose curve; tested in HEK293T cells; note: read-out not given here; potency is the fitted concentration of half-maximal effect; nearly all actives have a fitted effect of over 45% in size
VACV Venus inh – vaccinia inhibition (Venus reporter); Vaccinia virus Venus reporter expression, fluorescence; AID 720580; hit rate 0.46% among 330,000; Potency, µM (highest dose often 36.5 µM), for the others: top-dose activity change, negative = inhibition, hits mostly inhibitors; calls by dose curve; tested in A549 cells; note: potency is the fitted concentration of half-maximal effect; nearly all actives have a fitted effect of over 30% in size
HCMV inh – inhibitors of human cytomegalovirus. AID 1259415. hit rate 4.5% among 410,000. HFF cells, HCMV-luciferase reporter, 72 h; stronger effect = lower value. activity change, negative = inhibition, % at 57.5 µM; in the data active = activity change below about -60%; inconclusive = no clear call, values can overlap the other calls; inactive = above about -39%
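Human foreskin fibroblasts infected with luciferase-reporter HCMV at MOI 1 PFU/cell, compounds at two doses. Luciferase measured 72 h post infection; normalized to buffer-only basal and Salinomycin (10uM) controls.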
Vaccinia mCherry – vaccinia inhibition (mCherry reporter) | Vaccinia virus mCherry reporter infection, fluorescence | Potency, µM (titrated, usually from 36.5 µM), without a hit: at the top dose activity change, negative = inhibition, usual class: inhibitors | hit rate 0.63% among 310,000; calls by dose curve; tested in A549 cells; note: potency is the fitted concentration of half-maximal effect; nearly all actives have a fitted effect of over 35% in size
* marks the source's active call; other numbers are inactive results; i = inactive; ? = inconclusive; / = no result shown; + = active, no number; ! = a repeat was not active; [ ] = another dose, or the depositor's remark. In the library only some 6.5% were active in any assay of this set; here they are far more common. % is set by controls: 0 for no effect and ±100 for the full control effect.

SMILES	LASV entry inh	MARV entry inh	FMDV inh	VACV Venus inh	HCMV inh	Vaccinia mCherry
Cc1ccc(CCN2CC(C(=O)NC(C)C)CC2=O)cc1 (stereo not given)	-1.0%[46.1 µM]	27.8%[46.1 µM]	-2.8%	-1.7%	-61.1*	i
C[N+](C)(CCCCCI)c1ccc(/C=C/c2nc3ccccc3s2)cc1	/	/	/	i	/	474.4%
COc1ccc(OC(=O)N2C/C(=C/c3ccccc3)C(=O)/C(=C\c3ccccc3)C2)cc1	7.08µM*	?	31.6µM*	-4.6%	-96.5*	-6.5%
COc1cnc(-c2ccccn2)nc1Sc1ccc(C)cc1	?	6.31µM*	-2.5%	?	-81.1*	?
CCOc1ccc(C(=O)N/N=C/c2ccc(SC)cc2)cc1	2.82µM*	7.5%	-15.8%	-14.9%	-33.0	i
COC(=O)C1=C(c2ccc(-c3ccccc3)c(F)c2)C[C@@H]2CC[C@H]1N2C(=O)N1CCCC1	/	/	-8.1%	?	-72.2*	22.4µM*
CS(=O)(=O)N(CC(=O)NCCc1ccccc1)c1cc(C(F)(F)F)ccc1Cl	-11.3%[46.1 µM]	-1.9%[46.1 µM]	16.3%	-16.4%	5.1	i
CCC1C(=O)NCCN1Cc1ccc2c(c1)CN(Cc1cc(OC)c3c(c1)OCO3)CCO2 (stereo not given)	/	/	?	-18.5%	/	-15.8%
CC(=O)Nc1nonc1-c1nnc(SCc2cccc(Br)c2)n1C	-10.0%[46.1 µM]	6.0%[46.1 µM]	-12.9%	-7.0%	-6.5	-11.3%
CC1CCCC(NC(=O)CSc2ccc(F)cc2)C1C (stereo not given)	?	8.9%	10.1%	/	12.4	/
COc1cc(-c2nc(SCC(=O)Nc3ccc4c(c3)OCO4)c(-c3ccccc3)[nH]2)cc(OC)c1OC	?	?	3.1%	-15.0%	?	-15.9%
CCCn1nnc2c(=O)oc3ccccc3c21	-11.6%	2.6%	-14.3%	-5.1%	-5.3	i
CN1CCC2(CC1)[C@H]1CN(C)CC=C1C(C#N)=C(N)C2(C#N)C#N	/	-8.6%	/	/	/	/
CC[n+]1c(/C=C/c2ccc(OC)c(OC)c2)ccc2ccccc21	/	/	75.8%	/	47.2	/
COc1ccccc1CNC(=O)Cn1ccsc1=N	10.8%[46.1 µM]	-13.7%[46.1 µM]	?	-5.1%	56.0	-3.2%
Cc1nc2ccccn2c1C(=O)/C=C/c1cccc([N+](=O)[O-])c1	/	/	6.31µM*	/	-101.0*	/
O=C(Cc1cccs1)N[C@@H]1c2ccccc2CC[C@H]1OCc1ccccc1	/	/	1.6%	-9.1%	-99.3*	i
CCOC(=O)c1cc2c(=Cc3ccc(N(C)C)cc3)c3ccccc3n2[n+]1C	11.2µM*	?	17.8µM*	133.9%	-87.8*	162.4%
CCOC(=O)N1C(=O)[C@@](CC)(c2ccccc2)N1C(=O)OCC	/	/	35.5µM*	?	-9.5	?
CCCCN(C)CCNC(=O)C1CCN(c2nc3ccc(CC)cc3s2)CC1	25.9%[46.1 µM]	?	0.4%	-9.7%	-97.9*	-6.2%
CCOC(=O)c1c(C)[nH]c(C)c1S(=O)(=O)N(C)CC(=O)Nc1ccc(C)cc1Br	-19.2%[46.1 µM]	/	11.6%	-0.8%	-16.6	-14.3%
Cc1ccc(S(=O)(=O)/N=C(\CN2CCOCC2)N2CCCC2)cc1	16.7%	-0.4%	/	-10.8%	27.6	-15.8%
Cc1ccc(NC(=O)Nc2cccc([N+](=O)[O-])c2)cc1F	?	?	-1.7%	?	-100.2*	?
OCC1(CCOc2ccccc2)CCN(Cc2nc3ccc(F)cc3[nH]2)CC1	?	?	?	38.0%	-61.8*	-5.5%
CCOC(=O)/C=C/[C@H](CC(C)C)NC(=O)C(F)(F)F	/	/	/	/	-18.7	/
SMILES	LASV entry inh	MARV entry inh	FMDV inh	VACV Venus inh	HCMV inh	Vaccinia mCherry
COc1ccc(C(=O)c2no[n+]([O-])c2C(=O)c2ccc(OC)cc2)cc1	?	-13.6%	39.8µM*	0.0%	-105.2*	-5.6%
Cc1ccccc1NC(=O)CSCn1nnc2c(=O)[nH]c(Cc3ccc(F)cc3)nc21	15.8%[46.1 µM]	-19.3%[46.1 µM]	6.8%	-1.1%	6.9	-5.4%
Cc1ccc(S(=O)(=O)N2CCN(c3cc4c(cc3[N+](=O)[O-])n(C)c(=O)n4C)CC2)cc1	?	23.1µM*	/	-7.2%	-17.6	i
Cc1ccc(NC(=O)c2ccc(F)cc2)cc1S(=O)(=O)N1CCCCCC1	?	7.94µM*	?	-24.1%	-77.6*	i
O=C(CSc1nc2ncccc2[nH]1)c1ccc(F)cc1	-0.5%	10.8%	9.0%	-19.0%	-18.7	/
COc1ccc(C(=O)NCc2c(C)oc(C)c2C(=O)O)cc1	?	12.2%	-9.8%	-3.8%	6.7	i
O=C(CSc1nc2c(oc3ccccc32)c(=O)n1Cc1ccco1)Nc1ccccc1Cl	/	-6.7%[46.1 µM]	0.0%	?	8.7	-28.8%
COc1ccc(OC)c(N/C=C/C(=C(C#N)C#N)N(C)C)c1	-6.1%[46.1 µM]	?	12.0%	-15.4%	-67.7*	-20.6%
COc1ccc(NC(=O)Nc2ccccc2OCc2cc(=O)n3ccccc3n2)c(OC)c1	9.8%[46.1 µM]	/	12.3%	-16.4%	-28.6	-0.8%
O=C(Nc1ccc2c3c(cccc13)CC2)c1ccccc1	/	/	47.7%	-3.4%	-3.2	i
CNCCCOc1ccc(C(C)(C)c2ccccc2)cc1	/	0.0%	/	/	/	/
CC(CCN1CCCc2nc(C)c(C)cc21)=NO[C@H](C)CN1CCCc2nc(C)c(C)cc21	/	-41.3%[14.2 µM]	/	/	/	/
CCCN(C(=O)CCc1nc(-c2ccc(OC)cc2)no1)c1ccccc1F	?	-5.4%[46.1 µM]	?	3.2%	-25.6	-5.9%
COc1ccc(-c2cc(C(=O)N3CCN(c4ccccc4)CC3)c3ccccc3n2)cc1OC	4.47µM*	?	-8.0%	5.0%	133.3	/
COc1ccc(NC(=O)c2nc(S(=O)(=O)Cc3ccc(C)cc3)ncc2Cl)cc1	?	?	?	?	-97.4*	?
COc1cc(/C=C/C=C2/CC/C(=C/C=C/c3ccc(O)c(OC)c3)C2=O)ccc1O	?	?	?	56.5%	-99.2*	i
O=c1c(-c2ccc(F)c(F)c2)nc2cncnc2n1Cc1ccccc1	/	/	-25.0%	/	/	/
COc1ccc(CNC(=O)CSc2nnc3c(n2)[nH]c2ccc(F)cc23)cc1	18.5%	4.1%[46.1 µM]	-9.5%	3.2%	-70.7*	21.5%
CC(=O)/C(=C/c1ccc(N(C)C)cc1)C(=O)c1ccccc1	-14.9%	15.8%	?	-3.5%	-21.5	-1.6%
Cn1nnc(NC(=S)NC(=O)c2cc(Cl)ccc2Cl)n1	/	/	14.0%	/	+	/
COc1ccccc1-c1cc(C(F)(F)F)nc(S(=O)(=O)CCCC(=O)N2CCOCC2)n1	12.6µM*	11.2µM*!	22.4µM*	?	-104.4*	?
CCCCCc1nc2sc3c(c2c(=O)n1NC(=O)c1ccc([N+](=O)[O-])cc1)CC(C)(C)OC3	?	?	-13.4%	?	-89.3*	-2.5%
CCOC(=O)C1CCN(S(=O)(=O)c2cc(-c3onc(C)c3C)ccc2OC)CC1	-2.2%[46.1 µM]	/	-10.2%	-9.7%	22.9	-11.3%
CC(=O)Nc1ccc(C2Sc3ccccc3NC3=C2C(=O)c2ccccc23)cc1 (stereo not given)	7.8%[46.1 µM]	?	126.1%	-19.9%	-28.6	-20.1%
CCS(=O)(=O)c1ncc(Cl)c(C(=O)Nc2ccc(C)cc2)n1	?	7.94µM*	14.1µM*	?	-100.5*	?
